Measured values from PubChem BioAssay (Tox21).
Results filed as inconclusive are left out. The source made the active and inactive calls. Unless noted, calls come from the whole dose curve; as a rule, active = well fitted curve in the direction sought with a large enough effect in the repeat runs; inconclusive = weak or mixed curves; inactive = no such curve, though single readings can be large; an effect the other way counts as inactive or inconclusive.

Legend:
[1] = qHTS assay to identify small molecule agonists of the androgen receptor (AR) signaling pathway in the presence of an antagonist - cell viability counter screen (AID 1259379); note: nearly all actives have a fitted effect of over 25% in size; note: potency is the fitted concentration of half-maximal effect
Outline: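 Cytotoxicity counter-screen run in the same wells as the nilutamide-challenged (3.0 µM final) AR agonist assay in MDA-kb2 cells. Compounds tested at 15 concentrations for 16 h, 37 °C without CO2; CellTiter-Fluor fluorescence read.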

[2] = qHTS assay to identify small molecule agonists of the estrogen receptor beta (ER-beta) signaling pathway - cell viability counter screen (AID 1259380); note: potency is the fitted concentration of half-maximal effect; nearly all actives have a fitted effect of over 30% in size
Outline: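 Cell viability counter screen: CellTiter-Glo luminescence (30 min, room temperature) measured in the same wells as the beta-lactamase readout, after 16 hr compound exposure at 37C of ER-beta-bla HEK293T cells in 2% charcoal-stripped FBS medium.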

[3] = qHTS assay to identify small molecule agonists or antagonists of the thyroid stimulating hormone receptor (TSHR) signaling pathway - wild type cell line counter screen (AID 1259384; calls by dose curve; note: % is set by controls: 0 for no effect and ±100 for the full control effect)
Outline: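 Wild-type Hek293 cells, 800/well, 18 h at 37C, then compound with Ro20-1724 for 30 min RT. cAMP by HTRF (cAMP-d2/anti-cAMP cryptate), 1 h RT, fluorescence read. 15 concentrations, triplicates.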

[4] = target: Thyrotropin receptor (Homo sapiens) (UniProt P16473); assay: qHTS assay to identify small molecule antagonists of the thyroid stimulating hormone receptor (TSHR) signaling pathway (AID 1259385; calls by dose curve; note: % is set by controls: 0 for no effect and ±100 for the full control effect; nearly all actives have a fitted effect of over 20% in size)
Thyrotropin receptor (Homo sapiens), sequence (P16473 whole entry, looked up): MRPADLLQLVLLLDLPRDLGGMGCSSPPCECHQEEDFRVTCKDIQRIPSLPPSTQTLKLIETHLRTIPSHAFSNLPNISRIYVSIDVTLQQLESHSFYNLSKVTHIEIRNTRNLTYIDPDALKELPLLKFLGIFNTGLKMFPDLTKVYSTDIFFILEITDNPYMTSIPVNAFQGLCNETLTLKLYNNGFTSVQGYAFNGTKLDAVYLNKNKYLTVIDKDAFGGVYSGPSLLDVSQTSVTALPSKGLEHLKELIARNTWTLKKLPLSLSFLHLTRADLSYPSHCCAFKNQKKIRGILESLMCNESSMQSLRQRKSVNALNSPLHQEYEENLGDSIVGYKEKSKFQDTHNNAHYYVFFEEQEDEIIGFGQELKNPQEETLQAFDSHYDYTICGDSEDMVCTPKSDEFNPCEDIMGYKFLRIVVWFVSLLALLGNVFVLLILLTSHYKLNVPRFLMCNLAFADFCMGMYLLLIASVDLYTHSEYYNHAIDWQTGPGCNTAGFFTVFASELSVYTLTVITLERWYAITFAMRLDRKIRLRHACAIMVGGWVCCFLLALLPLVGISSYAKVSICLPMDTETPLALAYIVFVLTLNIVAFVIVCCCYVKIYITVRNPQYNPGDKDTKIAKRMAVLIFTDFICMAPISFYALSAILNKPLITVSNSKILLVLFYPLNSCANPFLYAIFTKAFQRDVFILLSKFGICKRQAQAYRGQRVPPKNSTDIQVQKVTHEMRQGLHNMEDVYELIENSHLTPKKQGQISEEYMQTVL
Outline: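 TSHR-HEK293 cells (800/well) plated 18 h, then compounds with Ro20-1724 and TSH at 1.5 ng/mL final, 30 min at room temperature. cAMP quantified by HTRF (cAMP-d2/anti-cAMP-cryptate, 1 h); 15 concentrations in triplicate.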

[5] = qHTS assay to identify small molecule agonists of the estrogen receptor alpha (ER-alpha) signaling pathway in the presence of an antagonist - cell viability counter screen (AID 1259386); note: series mostly up to about 92 µM; % is set by controls: 0 for no effect and ±100 for the full control effect; nearly all actives have a fitted effect of over 30% in size
Outline: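 Compounds tested at 15 concentrations for 22 h at 37C alongside 10.0nM (final) ICI-182,780 antagonist, in VM7Luc4E2 cells grown in phenol red-free, charcoal-stripped medium. Viability read by CellTiter-Fluor fluorescence after 1 h reagent incubation.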

[6] = target: Progesterone receptor (Homo sapiens) (UniProt P06401); assay: qHTS assay to identify small molecule agonists of the progesterone receptor (PR) signaling pathway (AID 1346784; calls by dose curve; note: % is set by controls: 0 for no effect and ±100 for the full control effect; nearly all actives have a fitted effect of over 30% in size)
Progesterone receptor (Homo sapiens), sequence (P06401 whole entry, looked up): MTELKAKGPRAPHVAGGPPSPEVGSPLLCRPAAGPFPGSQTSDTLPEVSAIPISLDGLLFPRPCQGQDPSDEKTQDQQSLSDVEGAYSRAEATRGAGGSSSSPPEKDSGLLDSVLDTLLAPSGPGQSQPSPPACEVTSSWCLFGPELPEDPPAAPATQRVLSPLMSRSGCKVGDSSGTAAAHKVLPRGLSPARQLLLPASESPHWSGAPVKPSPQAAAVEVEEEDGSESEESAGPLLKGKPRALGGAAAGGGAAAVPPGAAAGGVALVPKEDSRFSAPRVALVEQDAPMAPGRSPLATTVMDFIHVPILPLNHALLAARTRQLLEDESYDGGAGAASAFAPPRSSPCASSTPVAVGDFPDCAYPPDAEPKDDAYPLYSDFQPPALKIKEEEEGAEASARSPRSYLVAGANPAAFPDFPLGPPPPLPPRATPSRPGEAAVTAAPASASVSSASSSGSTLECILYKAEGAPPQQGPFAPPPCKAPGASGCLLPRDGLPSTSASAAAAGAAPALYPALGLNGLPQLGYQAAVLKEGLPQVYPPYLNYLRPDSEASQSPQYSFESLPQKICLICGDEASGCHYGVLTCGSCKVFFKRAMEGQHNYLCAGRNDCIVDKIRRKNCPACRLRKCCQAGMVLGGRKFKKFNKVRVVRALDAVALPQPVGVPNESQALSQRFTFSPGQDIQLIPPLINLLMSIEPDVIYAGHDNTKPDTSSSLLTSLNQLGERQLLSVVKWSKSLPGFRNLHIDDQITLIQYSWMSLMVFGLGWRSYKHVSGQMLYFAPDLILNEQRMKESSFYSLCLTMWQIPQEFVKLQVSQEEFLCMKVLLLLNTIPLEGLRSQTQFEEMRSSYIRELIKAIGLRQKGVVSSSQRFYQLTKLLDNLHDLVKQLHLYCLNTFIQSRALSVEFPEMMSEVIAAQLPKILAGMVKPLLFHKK
Outline: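 Cells (PR-UAS-bla HEK 293T, GripTite) were plated in assay medium containing 2% charcoal-stripped FBS and incubated 6 hr. Test compounds in DMSO were added for 16 hr at 37C. FRET substrate was then loaded for 2 hr at room temperature before fluorescence reading.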

[7] = qHTS assay to identify small molecule antagonists of the progesterone receptor (PR) signaling pathway - cell viability counter screen (AID 1346798); note: nearly all actives have a fitted effect of over 50% in size; note: potency is the fitted concentration of half-maximal effect
Outline: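 Counter screen for cytotoxicity: viability of PR-UAS-bla HEK293T cells was measured with CellTiter-Glo luminescence following 16 hr compound exposure in the presence of R5020.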

[8] = qHTS assay to identify small molecule agonists of the progesterone receptor (PR) signaling pathway - cell viability counter screen (AID 1346799; calls by dose curve; note: nearly all actives have a fitted effect of over 45% in size; note: potency is the fitted concentration of half-maximal effect)
Outline: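 Cells (PR-UAS-bla HEK293T) are plated at 3,000/well in 2% charcoal-stripped FBS medium, rested 6 hr, dosed and incubated 16 hr at 37C. CellTiter-Glo is then added and luminescence measured after 30 min at room temperature.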

[9] = qHTS assay to identify small molecule antagonists of the TGF-beta/Smad signaling pathway - cell viability counter screen (AID 1346824); note: % is set by controls: 0 for no effect and ±100 for the full control effect; nearly all actives have a fitted effect of over 50% in size
Outline: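 SBE-bla HEK 293T cells, incubated overnight, then compound plus 0.25 ng/mL TGF-beta1 (stock added) for 5 hr at 37 C. Viability was read in the same wells by CellTiter-Glo luminescence after 30 min at room temperature.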

[10] = qHTS assay to identify small molecule agonists of the TGF-beta/Smad signaling pathway - cell viability counter screen (AID 1346829); note: top concentration of the series differs between compounds; % is set by controls: 0 for no effect and ±100 for the full control effect; nearly all actives have a fitted effect of over 45% in size
Outline: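 Same-well cytotoxicity: CellTiter-Glo added after the 2 hr room-temperature beta-lactamase substrate step, luminescence measured 30 min later; cells had 5 hr of compound at 37 C.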

[11] = qHTS assay to identify small molecule agonists of the TGF-beta/Smad signaling pathway (AID 1346859; active = well fitted activation curve with a large enough effect in the signal ratio in the repeat runs, not every such curve was filed as active; the % refers to the signal ratio; note: series mostly up to about 77 µM; % is set by controls: 0 for no effect and ±100 for the full control effect)
Outline: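 Reporter line: HEK 293T with stably integrated SBE-controlled beta-lactamase. Compound exposure lasts 5 hr at 37 C and 5% CO2; substrate loading follows for 2 hr at room temperature, with emission read at 460 and 530 nm.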

[12] = target: Thyrotropin-releasing hormone receptor (Homo sapiens) (UniProt P34981); assay: qHTS assay to identify small molecule antagonists of the thyrotropin-releasing hormone receptor (TRHR) signaling pathway (AID 1346877; active = well fitted inhibition curve with a large enough effect in the repeat runs, not every such curve was filed as active; note: series mostly up to about 51 µM; % is set by controls: 0 for no effect and ±100 for the full control effect)
Thyrotropin-releasing hormone receptor (Homo sapiens), sequence (P34981 whole entry, looked up): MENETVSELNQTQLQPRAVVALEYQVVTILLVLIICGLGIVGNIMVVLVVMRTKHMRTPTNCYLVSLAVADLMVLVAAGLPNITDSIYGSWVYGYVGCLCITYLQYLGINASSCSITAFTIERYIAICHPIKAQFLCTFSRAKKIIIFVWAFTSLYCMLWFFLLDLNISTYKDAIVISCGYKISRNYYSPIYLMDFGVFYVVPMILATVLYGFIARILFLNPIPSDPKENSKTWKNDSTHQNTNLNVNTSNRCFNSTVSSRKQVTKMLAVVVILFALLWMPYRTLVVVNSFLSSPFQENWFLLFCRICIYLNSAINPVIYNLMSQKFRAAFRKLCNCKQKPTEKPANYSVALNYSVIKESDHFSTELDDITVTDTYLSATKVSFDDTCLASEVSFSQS
Outline: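 Antagonist mode: after a 5 min room-temperature compound exposure, cells were stimulated with 1 nM (final) TRH. Dye-loaded TRHR-HEK293 cells were used, and calcium-dependent fluorescence was followed for 3 min, with 15-point titrations run in triplicate.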

[13] = target: Thyrotropin-releasing hormone receptor (Homo sapiens) (UniProt P34981); assay: qHTS assay to identify small molecule agonists of the thyrotropin-releasing hormone receptor (TRHR) signaling pathway (AID 1346891; calls by dose curve; note: potency is the fitted concentration of half-maximal effect;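 for activation: HEK293 cells expressing TRHR with calcium dye readout; series mostly up to about 58 µM; % is set by controls: 0 for no effect and ±100 for the full control effect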)
Outline: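 Cells: TRHR-Hek293, seeded and incubated 18 h. Dye loading: 2 h at 37 °C. Compound added from DMSO stock by pin tool. Read-out: kinetic calcium fluorescence over 3 min.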

[14] = Human pregnane X receptor (PXR) small molecule agonists, qHTS cell viability counter screen (AID 1346977); note: nearly all actives have a fitted effect of over 50% in size; note: potency is the fitted concentration of half-maximal effect
Outline: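 Cytotoxicity counter screen run in the same wells as the PXR luciferase assay, using PXR-Luc HepG2 cells in charcoal-stripped serum medium. Viability: CellTiter-Fluor fluorescence after 24hr compound treatment.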

[15] = target: Progesterone receptor (Homo sapiens) (UniProt P06401); assay: qHTS assay to identify small molecule antagonists of the progesterone receptor (PR) signaling pathway (AID 1346795; active = well fitted inhibition curve with a large enough effect in the signal ratio in the repeat runs, not every such curve was filed as active; the % refers to the signal ratio; note: potency is the fitted concentration of half-maximal effect)
Outline: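 Antagonist mode: compounds tested against 1 nM (final) promegestone stimulation in HEK293T cells expressing PR-UAS-bla reporter, 16 hr at 37C, 5% CO2; beta-lactamase activity detected via B/G FRET substrate after 2 hr at room temperature.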

[16] = target: Androgen receptor (Homo sapiens) (UniProt P10275); assay: qHTS assay to identify small molecule agonists of the androgen receptor (AR) signaling pathway in the presence of an antagonist (AID 1259381; calls by dose curve; note: % is set by controls: 0 for no effect and ±100 for the full control effect; nearly all actives have a fitted effect of over 15% in size)
Androgen receptor (Homo sapiens), sequence (P10275 whole entry, looked up): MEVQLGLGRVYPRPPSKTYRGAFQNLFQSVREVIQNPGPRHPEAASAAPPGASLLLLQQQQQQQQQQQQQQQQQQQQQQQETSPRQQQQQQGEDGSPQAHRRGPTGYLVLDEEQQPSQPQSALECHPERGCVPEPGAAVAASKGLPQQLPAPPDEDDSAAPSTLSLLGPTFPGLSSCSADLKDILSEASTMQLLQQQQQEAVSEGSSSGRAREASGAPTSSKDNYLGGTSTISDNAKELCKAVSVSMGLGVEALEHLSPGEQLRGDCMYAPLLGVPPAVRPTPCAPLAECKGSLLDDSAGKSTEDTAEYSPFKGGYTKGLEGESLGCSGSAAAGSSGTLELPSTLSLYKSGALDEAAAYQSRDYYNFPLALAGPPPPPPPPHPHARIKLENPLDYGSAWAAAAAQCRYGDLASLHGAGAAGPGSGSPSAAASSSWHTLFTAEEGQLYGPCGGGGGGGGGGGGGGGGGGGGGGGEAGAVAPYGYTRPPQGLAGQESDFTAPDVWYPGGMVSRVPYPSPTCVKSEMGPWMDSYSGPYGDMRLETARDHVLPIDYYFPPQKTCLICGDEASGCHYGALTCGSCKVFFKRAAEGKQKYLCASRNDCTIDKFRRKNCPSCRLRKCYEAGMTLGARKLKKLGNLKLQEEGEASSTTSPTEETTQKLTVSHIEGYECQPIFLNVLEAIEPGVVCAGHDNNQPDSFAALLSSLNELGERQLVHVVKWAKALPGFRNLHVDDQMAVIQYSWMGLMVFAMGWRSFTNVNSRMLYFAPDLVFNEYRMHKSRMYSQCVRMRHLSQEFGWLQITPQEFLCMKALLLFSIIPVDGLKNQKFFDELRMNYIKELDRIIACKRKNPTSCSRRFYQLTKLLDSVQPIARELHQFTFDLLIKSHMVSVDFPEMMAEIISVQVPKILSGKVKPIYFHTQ
Outline: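 Agonist-mode confirmation run against 3.0 uM final nilutamide: compounds titrated at 15 concentrations onto MDA-kb2 MMTV-luciferase reporter cells. Luminescence measured with ONE-Glo following 16 hr incubation, 37C, 0% CO2.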

[17] = target: Estrogen receptor (Homo sapiens) (UniProt P03372); assay: qHTS assay to identify small molecule agonists of the estrogen receptor alpha (ER-alpha) signaling pathway in the presence of an antagonist (AID 1259383; calls by dose curve; note: top concentration of the series differs between compounds; % is set by controls: 0 for no effect and ±100 for the full control effect; nearly all actives have a fitted effect of over 15% in size)
Estrogen receptor (Homo sapiens), sequence (P03372 whole entry, looked up): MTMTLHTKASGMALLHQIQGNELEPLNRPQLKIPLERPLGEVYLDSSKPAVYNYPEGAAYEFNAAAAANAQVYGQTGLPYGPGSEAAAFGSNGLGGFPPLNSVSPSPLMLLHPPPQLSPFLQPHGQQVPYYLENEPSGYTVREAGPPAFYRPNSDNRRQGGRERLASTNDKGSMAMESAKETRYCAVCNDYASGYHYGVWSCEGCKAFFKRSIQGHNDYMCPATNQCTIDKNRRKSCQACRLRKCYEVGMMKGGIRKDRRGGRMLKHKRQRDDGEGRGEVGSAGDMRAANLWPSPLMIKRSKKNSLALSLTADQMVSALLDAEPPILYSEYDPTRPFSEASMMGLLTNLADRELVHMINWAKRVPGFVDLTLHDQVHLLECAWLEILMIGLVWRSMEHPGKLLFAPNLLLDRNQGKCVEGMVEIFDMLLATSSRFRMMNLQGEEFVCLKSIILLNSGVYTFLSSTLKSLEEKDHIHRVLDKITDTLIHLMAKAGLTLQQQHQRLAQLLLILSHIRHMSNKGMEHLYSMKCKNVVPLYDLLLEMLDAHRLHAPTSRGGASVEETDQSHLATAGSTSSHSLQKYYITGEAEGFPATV
Outline: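 Agonist-mode confirmation run in the presence of 10.0nM (final) ICI-182,780 antagonist. The reporter was ERE-driven luciferase in VM7Luc4E2 cells, grown in charcoal-stripped serum. Cells were exposed to 15-concentration compound series for 22hr, then ONE-Glo luminescence was read.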

[18] = qHTS assay to identify small molecule antagonists of the estrogen receptor beta (ER-beta) signaling pathway - cell viability counter screen (AID 1259382); note: nearly all actives have a fitted effect of over 55% in size; note: potency is the fitted concentration of half-maximal effect
Outline: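 Cytotoxicity was measured in the same wells by CellTiter-Glo luminescence after 30 min at room temperature. Cells were ER-beta-bla HEK293T in charcoal-stripped serum, given compound together with 1 nM E2 and incubated 16 h at 37C.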

CNCC[C@H](Oc1cccc2ccccc12)c1cccs1
inactive: outcome [3] | Potency [4] | Potency [5] | outcome [6] | Potency [9] | Potency [10] | Potency [11] | Potency [12] | Potency [13]
active: Potency [1] 29.8 µM | Potency [2] 16.8 µM | Potency [7] 23.7 µM | Potency [8] 21.1 µM | Potency [14] 29.8 µM

CC(C)c1cccc(C(C)C)c1N1C(=O)c2ccc(O)cc2C1=O
inactive: outcome [3] | Potency [4] | Potency [5] | outcome [6] | Potency [9] | Potency [10] | Potency [12] | Potency [13] | Potency [14]
active: Potency [15] 6.11 µM

CCC(C)c1cc([N+](=O)[O-])cc([N+](=O)[O-])c1OC(=O)OC(C)C (stereo not drawn)
inactive: Potency [16] | outcome [3] | Potency [4] | Potency [9] | Potency [10] | Potency [12] | Potency [13]
active: Potency [1] 61.1 µM | Potency [14] 34.4 µM

N#CSCSc1nc2ccccc2s1
active: Potency [2] 8.63 µM | Potency [14] 19.3 µM
inactive: Potency [16] | Potency [17] | outcome [3] | Potency [5] | Potency [8] | Potency [11] | Potency [13]

Cc1ccc(N)cc1O
inactive: Potency [1] | Potency [16] | Potency [17] | outcome [3] | Potency [10] | Potency [12] | Potency [13]

Oc1c(Br)cc(Br)c2cccnc12
active: Potency [2] 1.19 µM | Potency [15] 2.66 µM
inactive: Potency [17] | outcome [3] | Potency [8] | Potency [9] | Potency [10] | Potency [11]

CCN(CC)c1ccc(N)cc1
inactive: outcome [3] | Potency [12] | Potency [13]
active: Potency [1] 19.9 µM | Potency [18] 49.9 µM | Potency [8] 44.5 µM | Potency [14] 15.8 µM

CCN1CCN(c2cc(-c3ccc(F)cc3)c3c(n2)CCCCCC3)CC1
inactive: activity change, negative = cytotoxicity [1] -1.28% [at 19 µM] | activation [16] -0.375% [at 19 µM] | activity change, negative = cytotoxicity [18] -0.898% [at 19 µM] | cAMP activity change [3] 2.43% [at 18.9 µM] | activity change, negative = cytotoxicity [5] -2.28% [at 19 µM] | activation [6] -3.65% [at 19 µM] | activity change, negative = inhibition [15] -13.2% [at 18.9 µM] | activity change, negative = cytotoxicity [7] 1.1% [at 18.9 µM] | viability change, negative = cytotoxic [9] 0.113% [at 15.8 µM] | activity change, negative = cytotoxicity [10] -0.583% [at 15.8 µM] | activation [11] -2.06% [at 15.8 µM] | activity, negative = inhibition [12] 1.24% [at 10.5 µM] | activation [13] 0.262% [at 11.8 µM] | activity change, negative = cytotoxicity [14] 0.184% [at 19 µM]

CCCCCCCCCCOCC(O)CN (stereo not drawn)
active: Potency [2] 26.6 µM | Potency [18] 26.6 µM | Potency [8] 29.8 µM | Potency [14] 26.6 µM
inactive: Potency [16] | Potency [17] | outcome [3] | Potency [4] | Potency [5] | Potency [9] | Potency [11] | Potency [12] | Potency [13]

CCCCCCCC/C=C\CCCCCCCC(=O)NCc1ccc(O)c(OC)c1
inactive: Potency [1] | Potency [18] | Potency [5] | outcome [6] | Potency [9] | Potency [10] | Potency [11] | Potency [14]

CCCCCCCCCCCCCCCCCO
inactive: activity change, negative = cytotoxicity [1] 1.97% [at 19 µM] | activation [16] -1.33% [at 19 µM] | activity change, negative = cytotoxicity [18] 3.37% [at 19 µM] | activation [17] -1.67% [at 19 µM] | activity change, negative = cytotoxicity [5] 2.39% [at 19 µM] | activation [6] -3.68% [at 19 µM] | activity change, negative = inhibition [15] 1.26% [at 18.9 µM] | activity change, negative = cytotoxicity [7] -7.24% [at 18.9 µM] | activity change, negative = cytotoxicity [8] -18.8% [at 19 µM] | viability change, negative = cytotoxic [9] -8.2% [at 15.8 µM] | activation [11] -0.867% [at 15.8 µM] | activity, negative = inhibition [12] 0.827% [at 10.5 µM] | activation [13] 0.0338% [at 11.8 µM] | activity change, negative = cytotoxicity [14] 3.58% [at 19 µM]

COc1ccc(C#N)cc1
inactive: Potency [1] | Potency [18] | Potency [17] | outcome [3] | Potency [4] | Potency [5] | outcome [6] | Potency [15] | Potency [8] | Potency [9] | Potency [10] | Potency [11] | Potency [12] | Potency [13]

C[n+]1c2cc(N)ccc2cc2ccc(N)cc21 (tested in a mixture with another compound)
active: Potency [2] 11.9 µM | Potency [13] 7.56 µM
inactive: Potency [16] | Potency [9] | Potency [10] | Potency [12]
